The text below walks through data of PMC7862700, “An all-to-all approach to the identification of sequence-specific readers for epigenetic DNA modifications on cytosine”.

Common to all, as to assay: DAPPL (digital affinity profiling via proximity ligation, sequencing); 10 mM Tris-HCl pH 7.5, 50 mM NaCl, 1 mM DTT, 4% glycerol, room temperature, 30 min; GST-TFs on glutathione beads, 16-mer random dsDNA library, 0.1% formaldehyde crosslink after washing; high values mean tight binding
The target of one assay is T1, FEV (Homo sapiens, UniProt Q99581 1-238).
T1 sequence: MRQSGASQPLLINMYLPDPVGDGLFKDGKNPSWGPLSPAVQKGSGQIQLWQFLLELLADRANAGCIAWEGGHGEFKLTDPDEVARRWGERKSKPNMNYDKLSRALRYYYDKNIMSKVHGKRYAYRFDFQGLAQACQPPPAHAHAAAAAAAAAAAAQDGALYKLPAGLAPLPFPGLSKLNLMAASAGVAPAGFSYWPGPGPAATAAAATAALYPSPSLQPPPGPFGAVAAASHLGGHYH
The following applies: protein: recombinant; tags: N-terminal GST; dsDNA, one strand shown. The method, boiled down: (§1)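 Binding signal is defined as a hexamer's read frequency for one factor over its frequency for the tag-only sample. To obtain reads, GST-fused human transcription factors were expressed in yeast, captured on glutathione beads, barcoded with DNA and pooled with that sample. Pools met 200 nmole of a 16-mer random double-stranded DNA library in Tris/NaCl/DTT/glycerol buffer for 30 min at room temperature before washing, 0.1% formaldehyde crosslinking, proximity ligation (BsaI/T4 ligase, 1 h, 37 °C), PCR and Illumina NextSeq500 sequencing.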

A further assay concerns the target ETV5 (Homo sapiens, UniProt P41161 1-510). The following applies: protein: recombinant; tags: N-terminal GST; dsDNA, one strand shown. The method, boiled down:
as §1

The target of another assay is HSF1 (Homo sapiens, UniProt Q00613 1-529). The following applies: protein: recombinant; tags: N-terminal GST; chain copies: 3; dsDNA, one strand shown. The method, boiled down: as §1
Sequence of HSF1 (Q00613 whole entry): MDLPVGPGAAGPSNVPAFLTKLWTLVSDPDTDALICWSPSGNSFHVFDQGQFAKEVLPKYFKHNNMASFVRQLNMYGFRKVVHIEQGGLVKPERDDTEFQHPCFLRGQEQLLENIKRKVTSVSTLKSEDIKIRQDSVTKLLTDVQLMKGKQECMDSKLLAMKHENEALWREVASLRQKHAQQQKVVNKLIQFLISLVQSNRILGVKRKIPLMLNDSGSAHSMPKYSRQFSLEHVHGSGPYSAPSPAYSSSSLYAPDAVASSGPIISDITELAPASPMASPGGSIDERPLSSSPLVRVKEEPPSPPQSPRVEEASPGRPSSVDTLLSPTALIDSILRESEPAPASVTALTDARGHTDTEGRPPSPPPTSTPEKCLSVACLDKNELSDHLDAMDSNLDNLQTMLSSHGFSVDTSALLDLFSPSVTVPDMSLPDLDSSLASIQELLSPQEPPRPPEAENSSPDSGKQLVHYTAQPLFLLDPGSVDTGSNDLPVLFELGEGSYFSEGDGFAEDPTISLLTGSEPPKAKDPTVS
The target in the next assay is T2, SPIC (Homo sapiens, UniProt Q8N5J4 1-248).
T2 sequence: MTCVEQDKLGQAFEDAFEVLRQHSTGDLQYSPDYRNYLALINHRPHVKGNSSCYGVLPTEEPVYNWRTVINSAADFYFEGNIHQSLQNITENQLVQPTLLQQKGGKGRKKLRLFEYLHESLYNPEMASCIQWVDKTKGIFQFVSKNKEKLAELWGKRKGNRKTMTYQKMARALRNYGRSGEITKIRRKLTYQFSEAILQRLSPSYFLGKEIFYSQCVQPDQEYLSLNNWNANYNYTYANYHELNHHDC
As to conditions: protein: recombinant; tags: N-terminal GST; dsDNA, one strand shown. Put shortly: as §1

The target in a further assay is ELF4 (Homo sapiens, UniProt Q99607 1-663). The following applies: protein: recombinant; tags: N-terminal GST; dsDNA, one strand shown. Put shortly:
as §1

The next assay deals with T3, ELK4 (Homo sapiens, UniProt P28324-2 1-405).
T3 sequence: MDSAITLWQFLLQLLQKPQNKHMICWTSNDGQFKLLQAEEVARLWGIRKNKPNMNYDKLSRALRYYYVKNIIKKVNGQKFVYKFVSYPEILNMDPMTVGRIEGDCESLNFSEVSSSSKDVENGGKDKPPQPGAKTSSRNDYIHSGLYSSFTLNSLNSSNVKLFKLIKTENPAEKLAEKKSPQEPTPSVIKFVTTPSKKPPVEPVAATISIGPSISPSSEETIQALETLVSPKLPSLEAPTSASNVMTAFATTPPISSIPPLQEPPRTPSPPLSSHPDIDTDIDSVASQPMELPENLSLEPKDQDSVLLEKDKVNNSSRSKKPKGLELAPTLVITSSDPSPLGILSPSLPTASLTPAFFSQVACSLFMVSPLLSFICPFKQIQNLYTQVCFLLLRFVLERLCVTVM
The following applies: protein: recombinant; tags: N-terminal GST; dsDNA, one strand shown. The method, boiled down: as §1

For a further assay, the target named is T4, ETV2 (Homo sapiens, UniProt O00321 1-342).
T4 sequence: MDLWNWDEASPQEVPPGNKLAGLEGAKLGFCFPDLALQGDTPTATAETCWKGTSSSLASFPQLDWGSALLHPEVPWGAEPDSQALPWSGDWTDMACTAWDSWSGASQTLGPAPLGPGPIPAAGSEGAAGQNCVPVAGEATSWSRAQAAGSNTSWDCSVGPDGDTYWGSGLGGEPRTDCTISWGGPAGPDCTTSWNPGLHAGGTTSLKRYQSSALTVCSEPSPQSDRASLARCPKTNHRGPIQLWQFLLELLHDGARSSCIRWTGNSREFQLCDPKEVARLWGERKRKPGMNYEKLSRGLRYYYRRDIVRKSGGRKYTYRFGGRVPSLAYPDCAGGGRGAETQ
The following applies: protein: recombinant; tags: N-terminal GST; dsDNA, one strand shown. Put shortly:
as §1

Another assay has as its target T5, ELF3 (Homo sapiens, UniProt P78545 1-371).
T5 sequence: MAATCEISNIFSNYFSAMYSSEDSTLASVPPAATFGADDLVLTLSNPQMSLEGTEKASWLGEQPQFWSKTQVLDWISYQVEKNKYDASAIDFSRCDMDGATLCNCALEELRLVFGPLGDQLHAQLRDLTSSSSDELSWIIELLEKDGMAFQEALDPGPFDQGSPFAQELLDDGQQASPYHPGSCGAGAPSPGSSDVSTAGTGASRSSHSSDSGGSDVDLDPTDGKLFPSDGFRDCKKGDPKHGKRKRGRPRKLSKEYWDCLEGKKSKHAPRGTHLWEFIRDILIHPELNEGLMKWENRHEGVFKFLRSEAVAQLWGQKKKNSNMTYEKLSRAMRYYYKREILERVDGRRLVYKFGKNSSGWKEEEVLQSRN
As to conditions: protein: recombinant; tags: N-terminal GST; dsDNA, one strand shown. Put shortly: as §1

The target in the next assay is CRX (Homo sapiens, UniProt O43186 1-299). As to conditions: protein: recombinant; tags: N-terminal GST; dsDNA, one strand shown. The method, boiled down: as §1
Sequence of CRX (O43186 whole entry): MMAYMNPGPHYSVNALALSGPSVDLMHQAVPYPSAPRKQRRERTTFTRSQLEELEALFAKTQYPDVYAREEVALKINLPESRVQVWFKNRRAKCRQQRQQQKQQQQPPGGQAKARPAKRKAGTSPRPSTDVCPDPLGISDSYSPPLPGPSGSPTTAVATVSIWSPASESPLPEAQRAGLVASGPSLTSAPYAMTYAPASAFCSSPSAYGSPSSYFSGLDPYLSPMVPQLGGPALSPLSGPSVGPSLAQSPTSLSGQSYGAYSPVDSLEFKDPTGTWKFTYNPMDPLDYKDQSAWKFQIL
The target of a further assay is ETV1 (Homo sapiens, UniProt P50549 1-477). The following applies: protein: recombinant; tags: N-terminal GST; dsDNA, one strand shown. Put shortly: as §1
Sequence of ETV1 (P50549 whole entry): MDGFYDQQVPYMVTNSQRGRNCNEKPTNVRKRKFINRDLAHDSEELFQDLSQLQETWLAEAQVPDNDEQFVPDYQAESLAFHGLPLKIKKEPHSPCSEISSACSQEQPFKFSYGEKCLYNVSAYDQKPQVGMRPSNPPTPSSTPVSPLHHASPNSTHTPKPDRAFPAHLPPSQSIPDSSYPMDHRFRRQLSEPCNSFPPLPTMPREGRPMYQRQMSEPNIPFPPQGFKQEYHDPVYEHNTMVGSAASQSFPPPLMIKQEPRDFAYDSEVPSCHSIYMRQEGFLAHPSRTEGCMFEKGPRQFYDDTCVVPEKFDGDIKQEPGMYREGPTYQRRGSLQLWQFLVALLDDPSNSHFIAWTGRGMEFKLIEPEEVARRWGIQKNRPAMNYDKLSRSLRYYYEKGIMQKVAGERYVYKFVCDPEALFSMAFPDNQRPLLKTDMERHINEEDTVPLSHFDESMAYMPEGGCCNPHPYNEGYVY
In another assay the target is T6, ERF (Homo sapiens, UniProt P50548 1-548).
T6 sequence: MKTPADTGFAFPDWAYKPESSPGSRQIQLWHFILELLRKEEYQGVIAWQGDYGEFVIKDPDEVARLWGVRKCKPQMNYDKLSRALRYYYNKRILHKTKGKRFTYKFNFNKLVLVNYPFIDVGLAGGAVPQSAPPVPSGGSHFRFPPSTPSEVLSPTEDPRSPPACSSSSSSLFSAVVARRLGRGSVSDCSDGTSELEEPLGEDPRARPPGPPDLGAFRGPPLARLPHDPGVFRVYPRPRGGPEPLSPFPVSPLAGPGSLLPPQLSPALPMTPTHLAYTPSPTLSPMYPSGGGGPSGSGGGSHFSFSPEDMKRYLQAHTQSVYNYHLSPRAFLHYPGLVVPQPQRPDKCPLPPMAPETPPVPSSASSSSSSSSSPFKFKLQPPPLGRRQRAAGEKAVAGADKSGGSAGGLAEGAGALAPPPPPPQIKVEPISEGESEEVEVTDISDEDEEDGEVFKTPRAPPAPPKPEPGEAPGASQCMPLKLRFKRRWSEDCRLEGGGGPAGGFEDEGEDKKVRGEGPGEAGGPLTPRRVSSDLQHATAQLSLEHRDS
As to conditions: protein: recombinant; tags: N-terminal GST; dsDNA, one strand shown. Put shortly:
as §1

The target of the next assay is T7, ETV3L (Homo sapiens, UniProt Q6ZN32 1-361).
T7 sequence: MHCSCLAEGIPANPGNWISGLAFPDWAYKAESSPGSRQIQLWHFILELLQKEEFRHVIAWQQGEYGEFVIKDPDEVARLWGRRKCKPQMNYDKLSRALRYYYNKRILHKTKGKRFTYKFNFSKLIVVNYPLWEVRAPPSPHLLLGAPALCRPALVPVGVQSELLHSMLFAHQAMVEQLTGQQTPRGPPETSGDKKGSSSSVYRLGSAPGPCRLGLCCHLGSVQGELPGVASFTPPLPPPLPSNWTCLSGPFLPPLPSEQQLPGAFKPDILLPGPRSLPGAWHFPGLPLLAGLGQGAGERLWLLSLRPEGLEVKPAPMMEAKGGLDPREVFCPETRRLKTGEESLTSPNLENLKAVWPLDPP
The following applies: protein: recombinant; tags: N-terminal GST; dsDNA, one strand shown. Put shortly: as §1

A further assay addresses T8, ETS2 (Homo sapiens, UniProt P15036 1-469).
T8 sequence: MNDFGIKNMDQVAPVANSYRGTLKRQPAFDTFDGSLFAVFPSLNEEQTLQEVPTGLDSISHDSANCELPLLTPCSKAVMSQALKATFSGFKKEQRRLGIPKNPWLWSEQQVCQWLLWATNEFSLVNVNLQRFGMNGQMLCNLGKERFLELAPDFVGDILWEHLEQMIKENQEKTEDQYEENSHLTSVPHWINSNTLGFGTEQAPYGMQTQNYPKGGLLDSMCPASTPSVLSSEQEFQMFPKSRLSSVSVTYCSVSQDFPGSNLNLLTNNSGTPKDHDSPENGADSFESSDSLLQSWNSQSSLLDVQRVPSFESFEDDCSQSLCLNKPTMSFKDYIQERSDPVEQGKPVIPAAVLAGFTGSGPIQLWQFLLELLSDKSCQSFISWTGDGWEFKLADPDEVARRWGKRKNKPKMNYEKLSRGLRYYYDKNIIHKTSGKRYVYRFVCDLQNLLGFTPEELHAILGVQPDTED
The following applies: protein: recombinant; tags: N-terminal GST; dsDNA, one strand shown. Put shortly: as §1

The next assay concerns the target T9, SPDEF (Homo sapiens, UniProt O95238 1-335).
T9 sequence: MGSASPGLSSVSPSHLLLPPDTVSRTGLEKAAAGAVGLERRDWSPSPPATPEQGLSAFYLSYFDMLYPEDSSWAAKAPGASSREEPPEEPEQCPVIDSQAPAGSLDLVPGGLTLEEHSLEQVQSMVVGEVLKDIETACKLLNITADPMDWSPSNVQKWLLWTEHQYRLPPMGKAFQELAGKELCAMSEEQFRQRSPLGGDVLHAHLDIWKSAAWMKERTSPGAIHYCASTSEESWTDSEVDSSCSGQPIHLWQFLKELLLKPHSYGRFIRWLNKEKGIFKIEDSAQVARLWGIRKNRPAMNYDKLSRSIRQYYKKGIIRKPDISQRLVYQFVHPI
The following applies: protein: recombinant; tags: N-terminal GST; dsDNA, one strand shown. Put shortly:
as §1

Another assay addresses T10, ETV7 (Homo sapiens, UniProt Q9Y603 1-341).
T10 sequence: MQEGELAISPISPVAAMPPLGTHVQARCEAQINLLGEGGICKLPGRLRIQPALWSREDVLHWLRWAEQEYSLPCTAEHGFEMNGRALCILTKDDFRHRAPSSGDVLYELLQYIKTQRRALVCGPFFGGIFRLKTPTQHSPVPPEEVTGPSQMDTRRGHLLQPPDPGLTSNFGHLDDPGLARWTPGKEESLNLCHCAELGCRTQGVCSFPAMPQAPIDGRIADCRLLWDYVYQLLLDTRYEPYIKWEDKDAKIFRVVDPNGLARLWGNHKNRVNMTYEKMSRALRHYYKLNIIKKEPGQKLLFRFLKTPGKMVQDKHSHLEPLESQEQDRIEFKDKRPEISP
As to conditions: protein: recombinant; tags: N-terminal GST; dsDNA, one strand shown. The method, boiled down:
as §1

The target of the next assay is T11, ELF5 (Homo sapiens, UniProt Q9UKW6-2 1-255).
T11 sequence: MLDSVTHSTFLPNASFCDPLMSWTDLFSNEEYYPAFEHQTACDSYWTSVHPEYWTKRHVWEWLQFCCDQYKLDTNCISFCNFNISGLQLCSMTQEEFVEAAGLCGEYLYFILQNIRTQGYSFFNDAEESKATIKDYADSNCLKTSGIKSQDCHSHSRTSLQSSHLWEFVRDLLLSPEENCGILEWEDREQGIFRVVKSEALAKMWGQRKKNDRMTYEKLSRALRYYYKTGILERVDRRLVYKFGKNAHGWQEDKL
As to conditions: protein: recombinant; tags: N-terminal GST; dsDNA, one strand shown. Put shortly: as §1

Another assay has as its target T12, ETV3 (Homo sapiens, UniProt P41162-2 1-143).
T12 sequence: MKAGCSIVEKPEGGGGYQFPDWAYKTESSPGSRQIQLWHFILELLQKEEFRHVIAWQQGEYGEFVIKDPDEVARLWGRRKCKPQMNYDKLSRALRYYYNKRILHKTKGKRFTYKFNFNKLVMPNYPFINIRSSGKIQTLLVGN
As to conditions: protein: recombinant; tags: N-terminal GST; dsDNA, one strand shown. The method, boiled down: as §1

The next assay concerns the target ETV6 (Homo sapiens, UniProt P41212 1-452). As to conditions: protein: recombinant; tags: N-terminal GST; dsDNA, one strand shown. The method, boiled down: as §1

Sequence of ELF4 (Q99607 whole entry): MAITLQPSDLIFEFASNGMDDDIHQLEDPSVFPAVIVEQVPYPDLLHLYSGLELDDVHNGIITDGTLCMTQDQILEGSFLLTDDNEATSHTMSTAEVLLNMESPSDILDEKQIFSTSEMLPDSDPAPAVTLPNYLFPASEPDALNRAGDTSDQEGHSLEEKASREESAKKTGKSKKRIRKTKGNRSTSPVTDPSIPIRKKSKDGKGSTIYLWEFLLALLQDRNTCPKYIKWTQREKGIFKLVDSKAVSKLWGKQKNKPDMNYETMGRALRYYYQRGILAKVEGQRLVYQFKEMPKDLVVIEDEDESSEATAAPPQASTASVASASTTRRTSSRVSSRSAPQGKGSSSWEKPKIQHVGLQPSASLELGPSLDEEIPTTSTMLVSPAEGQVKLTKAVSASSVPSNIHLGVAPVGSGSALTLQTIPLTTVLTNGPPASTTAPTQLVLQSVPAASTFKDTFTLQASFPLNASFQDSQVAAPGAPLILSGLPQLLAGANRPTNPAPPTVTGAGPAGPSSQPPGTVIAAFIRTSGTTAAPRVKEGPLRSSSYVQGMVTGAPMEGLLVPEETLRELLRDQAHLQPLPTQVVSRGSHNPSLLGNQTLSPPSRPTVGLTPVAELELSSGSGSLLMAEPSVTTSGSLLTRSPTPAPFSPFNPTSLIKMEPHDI
Sequence of ETV5 (P41161 whole entry): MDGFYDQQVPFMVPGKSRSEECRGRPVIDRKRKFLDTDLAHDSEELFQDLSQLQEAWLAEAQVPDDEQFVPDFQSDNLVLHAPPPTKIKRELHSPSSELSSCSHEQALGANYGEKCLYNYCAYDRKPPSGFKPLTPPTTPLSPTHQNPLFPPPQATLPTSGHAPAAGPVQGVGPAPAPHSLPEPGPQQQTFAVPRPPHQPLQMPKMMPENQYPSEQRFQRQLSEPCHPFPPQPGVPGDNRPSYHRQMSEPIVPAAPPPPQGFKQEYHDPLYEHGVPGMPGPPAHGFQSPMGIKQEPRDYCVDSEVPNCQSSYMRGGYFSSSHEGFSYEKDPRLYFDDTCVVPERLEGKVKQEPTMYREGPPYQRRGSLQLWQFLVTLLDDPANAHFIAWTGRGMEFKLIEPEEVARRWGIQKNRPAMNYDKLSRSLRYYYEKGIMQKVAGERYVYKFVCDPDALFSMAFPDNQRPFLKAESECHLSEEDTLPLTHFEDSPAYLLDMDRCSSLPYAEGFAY
Sequence of ETV6 (P41212 whole entry): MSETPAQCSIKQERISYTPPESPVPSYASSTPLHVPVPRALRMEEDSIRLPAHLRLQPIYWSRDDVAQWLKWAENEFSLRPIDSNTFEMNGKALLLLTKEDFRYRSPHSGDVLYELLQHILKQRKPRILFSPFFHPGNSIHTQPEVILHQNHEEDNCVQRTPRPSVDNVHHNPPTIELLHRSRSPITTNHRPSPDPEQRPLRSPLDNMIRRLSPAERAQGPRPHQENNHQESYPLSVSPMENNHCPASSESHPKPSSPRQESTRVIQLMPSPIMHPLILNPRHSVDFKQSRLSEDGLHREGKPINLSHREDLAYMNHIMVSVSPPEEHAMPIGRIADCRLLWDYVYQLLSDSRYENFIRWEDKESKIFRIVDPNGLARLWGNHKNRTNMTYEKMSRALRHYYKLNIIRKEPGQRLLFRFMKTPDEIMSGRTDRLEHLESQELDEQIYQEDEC

TTACCA: the binding signal with FEV was 1.09 fold enrichment (6-mer frequency, TF over GST control); with ETV5, 1.04 fold enrichment (6-mer frequency, TF over GST control); with HSF1, 1.47 fold enrichment (6-mer frequency, TF over GST control); in the assay with SPIC, 1.09 fold enrichment (6-mer frequency, TF over GST control); with ELF4, 1.04 fold enrichment (6-mer frequency, TF over GST control); in the assay with ELK4 it was 1.04 fold enrichment (6-mer frequency, TF over GST control). Further, the binding signal with ETV2 was 1.13 fold enrichment (6-mer frequency, TF over GST control); in the assay with ELF3, 1.1 fold enrichment (6-mer frequency, TF over GST control); with CRX, 1.74 fold enrichment (6-mer frequency, TF over GST control); in the assay with ETV1 it was 1.05 fold enrichment (6-mer frequency, TF over GST control); in the assay with ERF, 1.07 fold enrichment (6-mer frequency, TF over GST control); with ETV3L it was 1.07 fold enrichment (6-mer frequency, TF over GST control). Also, the binding signal in the assay with ETS2 was 1.13 fold enrichment (6-mer frequency, TF over GST control); with SPDEF, 1.09 fold enrichment (6-mer frequency, TF over GST control); in the assay with ETV7, 1.12 fold enrichment (6-mer frequency, TF over GST control); in the assay with ELF5, 1.04 fold enrichment (6-mer frequency, TF over GST control); with ETV3, 1.16 fold enrichment (6-mer frequency, TF over GST control); in the assay with ETV6 it was 1.07 fold enrichment (6-mer frequency, TF over GST control).
